# High-throughput results from PubChem BioAssay.
# Shown are actives, neighbours in structure and some others; about 9.9% of the full set was active somewhere.
# SW480 rereplic: inducers of DNA re-replication in SW480 colon cancer cells; 1.8% of 340,000 active; SW480 DNA re-replication, Hoechst DNA content imaging, 48 h; Potency, µM (doses to about 46.1 µM), for inactives: at the highest dose re-replication activation, usual class: activators; AID 624297; further: potency means the concentration at half of the fitted maximal effect; % of control where 0% means no effect; nearly all actives have a fitted effect of over 55% in size
#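 DNA re-replication was detected as more nuclei of elevated Hoechst intensity after 48 hr exposure to compound (23 nL pinned per well of 250 cells).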
# MCF10A rerep: induces DNA re-replication in MCF 10a normal breast cells; MCF 10A DNA re-replication, Hoechst nuclear intensity, 48 h; Potency, µM (series often up to 46.1 µM), for inactives: at the top dose activity, positive = re-replication, actives largely listed as activators; 2.9% of 350,000 active; AID 624296; further: potency means the concentration at half of the fitted maximal effect; % of control where 0% means no effect; nearly all actives have a fitted effect of over 50% in size
# KB-V1 MDR tox: kills drug-selected multidrug resistant KB-V1 cells. KB-V1 MDR cells viability, CellTiter-Glo, 72 h. Potency, µM (series often up to 46.1 µM), actives largely listed as cytotoxic. 3.4% of 400,000 active. AID 1347076; further: potency means the concentration at half of the fitted maximal effect; on the % scale 0 is the no-effect control and ±100 the full control effect; nearly all actives have a fitted effect of over 60% in size
#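 Luminescent ATP read-out (CellTiter-Glo, 10 min) measures survival of drug-selected KB-V1 MDR cells after 72 h, 37 degrees C compound exposure. Medium: phenol-red-free DMEM, 10% FBS. Values from fitted concentration-response curves.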
# KB-3-1 cytotox: KB-3-1 parental cell cytotoxicity; Potency, µM (highest dose often 46.1 µM), actives largely listed as cytotoxic; AID 1347075; 1.4% of 400,000 active; KB-3-1 viability, CellTiter-Glo ATP luminescence, 72 h; further: potency means the concentration at half of the fitted maximal effect; on the % scale 0 is the no-effect control and ±100 the full control effect; nearly all actives have a fitted effect of over 60% in size
#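 Parental KB-3-1 adenocarcinoma cells in phenol-red-free DMEM with 10% FBS were pin-treated with compounds at several concentrations, incubated 72 h at 37 °C, and viability read by CellTiter-Glo luminescence; concentration-effect curves were fitted after normalization.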
# IL-1B inflam inh: blocks inflammasome-driven IL-1 beta release; activity change, % at 57.5 µM; THP-1 LPS/ATP IL-1B secretion, AlphaLISA, 16 h; active compounds read low; AID 743279; 4.7% of 360,000 active; in the data active means activity change below about -50%; inconclusive means mostly about -30% to -49%; further: on the % scale 0 is the no-effect control and ±100 the full control effect
#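 Secreted IL-1B measured by AlphaLISA bead assay after 16 h compound exposure of THP-1 cells; compounds (final up to 57.5 uM) added 1 h before LPS (250 ng/mL) and ATP (1.25 mM) stimulation; lower signal means less secretion.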
# * = called active by the depositor; i = inactive; u = inconclusive; x = not tested or not shown; ! = repeats disagree; [ ] = remark or other dose. Unless noted, the call rests on the fitted dose curve; in most records, active means well fitted curve in the direction sought with a large enough effect; inconclusive means small, poorly fitted or top-dose-only effect, or another doubt; inactive means no such curve, though single readings can be large; an effect the other way counts as inactive or inconclusive.
SMILES,SW480 rereplic,MCF10A rerep,KB-V1 MDR tox,KB-3-1 cytotox,IL-1B inflam inh
Cc1ccc(N2C(=O)CC(=O)NC2=O)cc1,-3%,-6%,i,i,7
COc1ccc(CCNCc2sccc2C)cc1OC,2%,u,i,i,-23
CC12CCC3C(CCCC4CC(=O)CCC43C)C1CCC2O (stereo not given),-7%,12%,7.3µM*,u,4
CCOc1cc2c(cc1OCC)-n1cccc1C(c1c(O)cccc1OC)NC2 (stereo not given),u,u,u,u,-68*
C[C@]12CC[C@@H](O)CC1=CCC1C2CC[C@@]2(C)C1CC[C@@H]2N (stereo not given in full),u,u,i,i,12
CCCC1CCCCC12C(=O)NC(=O)NC2=O (stereo not given),0%,18%,i,i,25
O=C1NC(=S)N(C2CC2)C(=O)/C1=C/c1ccc2c(c1)CCN2CCCCl,-2%,12%,i,i,-78*
CCOC(=O)C1(CCc2ccccc2)CCN(Cc2cccc3cnccc23)CC1,u,u,u,u,-111*
NC(=O)C[N+]1(CC#CC(O)(c2ccccc2)c2ccccc2)CCCC1,-3%,u,i,i,-7
COC(=O)[C@H]1[C@H]2C[C@@H]3c4[nH]c5cc(OC)ccc5c4CCN3C[C@H]2C[C@@H](OC(=O)/C=C/c2cc(OC)c(OC)c(OC)c2)[C@@H]1OC,18µM*,5.8µM*,i,i,50
Cc1ccccc1N1C(=O)NC(=O)/C(=C\c2cnn(-c3ccccc3)c2)C1=O,19%,u,i,i,-96*
CC(C)(C)c1ccc(O)cc1,0%,-2%,x,x,x
C=Cc1ccc(Cn2c(C)c(CNCCc3cc(OC)ccc3OC)c(C(=O)O)c2C)cc1,x,x,i,i,x
O=c1cc(O)c2ccccc2[nH]1,10%,u,u,i,20
COCCNC(=O)c1c(NC(=O)c2ccc(Br)o2)n(Cc2ccccc2)c2nc3ccccc3nc12,u,5.8µM*,12µM*,i,-10
CC(=O)c1c(C)n(CC2CCCO2)c2ccc(O)cc12 (stereo not given),u,u,i,i,12
Cc1cc(S(=O)(=O)NC(C)C)ccc1OCC(=O)N1CCN(Cc2ccc3c(c2)OCO3)CC1,-2%,-1%,2.6µM*,16µM*,-9
O=C(COc1ccc(Br)cc1)N1CCN(Cc2c[nH]c3ccccc23)CC1,u,u,18µM*,i,u
COc1cc(/C=C/[N+](=O)[O-])ccc1OC(=O)c1cccnc1,-22%,-4%,u,i,u
CN1CCN(Cc2ccccc2Sc2ccccc2)CC1,u,u,21µM*,i,-80*
COC(=O)C1=C(c2ccc(F)cc2OCc2ccccc2)C[C@@H]2CC[C@H]1N2C(=O)NC1Cc2ccccc2C1,3%,u,i,u,-20
Cc1ccccc1-c1nn2c(=O)cc(CN3CCN(C(=O)COc4ccccc4Cl)CC3)nc2s1,x,x,i,i,x
CCOC(=O)[C@]12Cc3cc(OC)ccc3[C@H]1N(C)C(=O)c1cc(OC)ccc12,x,x,u,3.7µM*,x
CN1C(=O)C(=Cc2sc(=O)n(-c3ccccc3)c2N(C)C)C(=O)N(C)C1=O,28%,18µM*,i,u,-97*
N#CC1=C(N)Oc2c(c(=O)sc3ccccc23)C1c1ccncc1 (stereo not given),13µM*,21µM*,i,u,27
